Experimental findings from PubChem BioAssay (NCATS) are described below.

Records with an inconclusive call do not appear. The source made the active and inactive calls. Calls follow the shape of the dose curve; as a rule, active = well fitted cell-killing curve with a large enough effect; inconclusive = small, poorly fitted or top-dose-only effect, or effect the other way; inactive = flat fitted curve, though single readings scatter.

A short description of this test: Cell Viability - LYMP2-003 (AID 965).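 Also: cells exposed to compounds for 24 h before reading; nearly all actives have a fitted effect of over 50% in size.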 The note with it: LYMP2-003 lymphoblastoid cell viability; series mostly up to 92.2 µM. From the text: NIH Chemical Genomics Center [NCGC]
NIH Molecular Libraries Screening Centers Network [MLSCN]
National Institutes of Environmental Health Sciences [NIEHS]
National Toxicology Program [NTP]
We have developed a 1536-well cell-based assay for quantitative high throughput screening (qHTS) against a number of cell lines to determine in vitro cytotoxicity of small molecules. This particular assay uses a human lymphoblastoid cell line (LYMP2-003) purchased from Coriell Institute for Medical Research.
NCGC Assay Protocol Summary:
The CellTiter-Glo luminescent cell viability assay (Promega) is a homogeneous method to measure the number of viable cells in culture. The end point readout of this assay is based on quantitation of intracellular ATP, an indicator of metabolic activity, using the luciferase reaction. Luciferase catalyzes the oxidation of beetle Luciferin to oxyluciferin and light in the presence of ATP. The luminescent signal is proportional to amount of ATP present.
Using the CellTiter-Glo luminescent cell viability assay, the amount of cellular ATP was measured in the lymphoblastoid cell line with complete culture medium following compound treatment for 24 hours. The assay was performed in opaque white Kalypsys 1536-well plates. In the screen, tetraoctylammonium bromide was used as positive control. Library compounds were measured for their ability to cause acute toxicity in the cell line, as reflected by a decrease in intracellular ATP levels, in a concentration-dependent manner. […] AC50 values were determined from concentration-response data modeled with the standard Hill equation.
qHTS protocol for CellTiter Glo lymphoblastoid cellular assay
[Step] [Parameter] [Value] [Description]
1. Reagent; 5 uL; 2500 lymphoblastoid cells/well
2. Time; 5 hr; 37 C incubation
4. Controls; 23 nL; Tetraoctylammonium bromide 6.4pM to 92 uM
5. Time; 24 hr; 37 C incubation
6. Reagent; 5 uL; CellTiter Glo reagent
7. Time; 30 min; Room Temperature
8. Detection; Luminescence; Viewlux plate reader
Keywords: cell viability, cytotoxicity, lymphoblastoid cell line, luminescence, NTPHTS, NTPHTS_NCGC, NIEHS, DSSTox, MLSMR, MLSCN, NIH Roadmap, qHTS, NCGC
For the compound `CC(C)C(=O)Nc1ccc([N+](=O)[O-])c(C(F)(F)F)c1`, the compound was classed as inactive. In the case of `Nc1c2c(nc3ccccc13)CCCC2`, the call was inactive. Next, `CC(C)NCC(O)c1ccc(O)c(O)c1` (centres undefined): “inactive”. In the case of `NCCS(=O)(=O)O` it was “inactive”.

In the case of `Nc1ccn([C@H]2CC[C@@H](CO)O2)c(=O)n1`, the result was inactive. In the case of `Clc1ccc(C(c2ccccc2Cl)C(Cl)Cl)cc1` (centres undefined), the result was inactive. In the case of `Cc1cn([C@H]2C=C[C@@H](CO)O2)c(=O)[nH]c1=O` it was “inactive”. Next, `COc1ccc2c(c1)c(CC(=O)O)c(C)n2C(=O)c1ccc(Cl)cc1`: “inactive”.

As to `CCC1(c2ccccc2)C(=O)NCNC1=O`, the result was inactive. Next, `Cc1ccc(-c2cc(C(F)(F)F)nn2-c2ccc(S(N)(=O)=O)cc2)cc1`: “inactive”; `O=c1[nH]cc(F)c(=O)[nH]1`: “inactive”; `Cn1c(=O)c2[nH]cnc2n(C)c1=O`: “inactive”.

Take `CC(COc1ccccc1)N(CCCl)Cc1ccccc1` (centres undefined): the outcome was inactive. `N[C@@H](Cc1c[nH]c2ccc(O)cc12)C(=O)O`: the outcome was inactive. Turning to `Cn1c(=O)c2c(ncn2C)n(C)c1=O`, the result was inactive. `COc1ccc2[nH]cc(CCNC(C)=O)c2c1`: the outcome was inactive.

`O=c1c(-c2ccc(O)cc2)coc2cc(O)cc(O)c12`: the compound was classed as inactive.

In the case of `Cc1cn([C@H]2C[C@H](N=[N+]=[N-])[C@@H](CO)O2)c(=O)[nH]c1=O`, the call was inactive. Turning to `NS(=O)(=O)c1cc2c(cc1Cl)NCNS2(=O)=O`, the compound was classed as inactive.
